Assay [1] has as its system Zika virus NS2B-NS3 protease. The assay can be described thus: Primary screen GU AMC qHTS for Zika virus inhibitors (AID 1347154). Further: nearly all actives have a fitted effect of over 70% in size. Further: potency means the concentration at half of the fitted maximal effect. The following applies: Zika NS2B-NS3 unlinked protease, AMC fluorogenic substrate; series mostly up to 54.1 µM. In a few lines:
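Unlinked Zika NS2B hydrophilic domain/NS3 protease domain noncovalent complex (25 nM final) in 10 mM Tris-HCl pH 8.0, 0.01% Tween 20, with AMC peptide substrate. Fluorescence (ex 340, em 450 nm) change over 15 min, room temperature; percent inhibition fitted to 4-parameter Hill equation.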

The nature of assay [2]: qHTS of pediatric cancer cell lines to identify multiple opportunities for drug repurposing: Confirmatory screen for MG 63 (6-TG R) cells (AID 1347119). Further: nearly all actives have a fitted effect of over 55% in size. Further: potency means the concentration at half of the fitted maximal effect. The following applies: MG-63 (6-TG resistant) osteosarcoma viability; series mostly up to 45.9 µM. The method, boiled down:
(§1)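 Cells (500-1,000/well) in growth media were settled 5 h at 37 degrees C, then given compounds for 48 h. Viability was read as CellTiter-Glo luminescence. Primary runs used MIPE at 11 points (0.78 nM-46 µM) and NPC at 8 points (0.59 nM-46 µM); follow-ups used 11 points.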

The nature of assay [3]: qHTS of pediatric cancer cell lines to identify multiple opportunities for drug repurposing: Confirmatory screen for control Hh wild type fibroblast cells (AID 1347121). Further: nearly all actives have a fitted effect of over 70% in size. Further: potency means the concentration at half of the fitted maximal effect. Conditions: viability qHTS; series mostly up to 45.9 µM. The method, boiled down:
as §1
In general terms: Quantitative high-throughput screening tests each substance at several concentrations.

Assay [4] can be described thus: qHTS of pediatric cancer cell lines to identify multiple opportunities for drug repurposing: Confirmatory screen for Rh41 cells (AID 1347123).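 Further: potency means the concentration at half of the fitted maximal effect; 48 h compound exposure; nearly all actives have a fitted effect of over 60% in size.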 Conditions: Rh41 rhabdomyosarcoma cells, viability/cytotoxicity qHTS; series mostly up to 45.9 µM. In a few lines:
as §1

The nature of assay [5]: qHTS of pediatric cancer cell lines to identify multiple opportunities for drug repurposing: Confirmatory screen for Rh18 cells (AID 1347125). Further: nearly all actives have a fitted effect of over 55% in size. Further: potency means the concentration at half of the fitted maximal effect. Conditions: Rh18 rhabdomyosarcoma cells, viability; series mostly up to 45.9 µM. In a few lines: as §1
A short description of assay [6]: qHTS of pediatric cancer cell lines to identify multiple opportunities for drug repurposing: Confirmatory screen for Rh30 cells (AID 1347126). Further: nearly all actives have a fitted effect of over 55% in size. Further: potency means the concentration at half of the fitted maximal effect. Conditions: Rh30 rhabdomyosarcoma cell viability; series mostly up to 45.9 µM. The method, boiled down: as §1
Assay [7] in a line: qHTS of pediatric cancer cell lines to identify multiple opportunities for drug repurposing: Confirmatory screen for Saos-2 cells (AID 1347127). Further: nearly all actives have a fitted effect of over 60% in size. Further: potency means the concentration at half of the fitted maximal effect. The following applies: Saos-2 osteosarcoma cell viability; series mostly up to 45.9 µM. In a few lines: as §1
Assay [8] can be described thus: qHTS of pediatric cancer cell lines to identify multiple opportunities for drug repurposing: Confirmatory screen for BT-37 cells (AID 1347117).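 Further: potency means the concentration at half of the fitted maximal effect; viability measured after 48 h of compound exposure; nearly all actives have a fitted effect of over 55% in size.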 Conditions: BT-37 pediatric cancer cells, viability; series mostly up to 45.9 µM. In a few lines:
as §1

A short description of assay [9]: qHTS of pediatric cancer cell lines to identify multiple opportunities for drug repurposing: Confirmatory screen for OHS-50 cells (AID 1347128). Conditions: OHS-50 osteosarcoma cells viability; series mostly up to 45.9 µM. In a few lines:
as §1

A short description of assay [10]: qHTS of pediatric cancer cell lines to identify multiple opportunities for drug repurposing: Confirmatory screen for SK-N-SH cells (AID 1347129).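 Further: cells exposed to compound for 48 h before viability read; nearly all actives have a fitted effect of over 60% in size.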 Further: potency means the concentration at half of the fitted maximal effect. Conditions: SK-N-SH neuroblastoma cell viability; series mostly up to 46.1 µM. The method, boiled down: as §1
The nature of assay [11]: qHTS of pediatric cancer cell lines to identify multiple opportunities for drug repurposing: Confirmatory screen for U-2 OS cells (AID 1347122). Further: nearly all actives have a fitted effect of over 65% in size. Conditions: U-2 OS osteosarcoma cell viability; series mostly up to 45.9 µM. In a few lines: as §1
Assay [12] relates to Zika virus NS2B-NS3 protease (linked construct). The assay can be described thus: Confirmatory screen NINDS AMC qHTS for Zika virus inhibitors (AID 1347152). Further: potency means the concentration at half of the fitted maximal effect; nearly all actives have a fitted effect of over 70% in size. The following applies: Purified linked NS2B-NS3, AMC substrate fluorescence; series mostly up to 110 µM. In a few lines:
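Enzyme (1 nM, linked construct) was preincubated with compound for 15 minutes at room temperature in 10 mM Tris-HCl pH 8.0 with 0.01% Tween 20. Bz-Nle-Lys-Arg-Arg-AMC was then added to 10 microM, and AMC fluorescence was recorded immediately and after 15 minutes.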

Assay [13] concerns Zika virus NS2B-NS3 protease (unlinked complex). The assay can be described thus: Confirmatory screen GU AMC qHTS for Zika virus inhibitors (AID 1347153).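 Further: enzyme at 25 nM with substrate at 10 µM below its Km of 18.3 µM; potency means the concentration at half of the fitted maximal effect; nearly all actives have a fitted effect of over 70% in size.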 Conditions: Recombinant NS2B-NS3 protease, AMC substrate fluorescence; series mostly up to 57.1 µM. The method, boiled down: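 Compounds were preincubated 15 min at room temperature with 25 nM noncovalent NS2B-NS3 protease at pH 8.0; AMC substrate added at 10 microM and 15-min fluorescence gain (340/450 nm) converted to percent inhibition, fitted 4-parameter.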

Each structure is given as a SMILES string. Results filed as inconclusive are left out. A call without a number means that no potency is given here. Unmarked numbers belong to inactive results. Active and inactive are the calls of the source. The call rests on the fitted dose curve; in most records, active means well fitted curve in the direction sought with a large enough effect; inconclusive means small, poorly fitted or top-dose-only effect, or another doubt; inactive means no such curve, though single readings can be large; an effect the other way counts as inactive or inconclusive.

Take `CS(=O)(=O)c1ccc(-c2cnc(N)c(C(=O)Nc3ccccc3)n2)cc1`: the Potency entry in assay [1] was “inactive”.

Take `Nc1nc(NCCNc2ncc(-n3ccnc3)c(-c3ccc(Cl)cc3Cl)n2)ccc1[N+](=O)[O-]`: in [1], the Potency entry is “inactive”.

For the molecule `Cc1ccc2nc(NC(=O)CSc3nc4c(c(=O)n3-c3ccccc3)SCC4)sc2c1`, the Potency in [2] was 5.22 µM (active); in assay [3] it was 14.7 µM (active); in assay [4], 20.8 µM (active). Moreover, the Potency result in assay [5], in [6] and in assay [7] was “inactive” throughout.

Turning to `Cc1c(CN2CCN(S(C)(=O)=O)CC2)sc2c(N3CCOCC3)nc(-c3cnc(N)nc3)nc12`, the Potency in assay [8] is 2.08 µM (active); in [2], 0.329 µM (active); in assay [4] it was 0.928 µM (active); in assay [5], 1.04 µM (active); in [7], 1.31 µM (active); in [9], 2.33 µM (active). Besides, the Potency in [10] was 2.96 µM (active). The Potency result in assay [1] is “inactive”.

Take `Nc1ccn([C@@H]2O[C@H](CO)[C@H](O)C2(F)F)c(=O)n1`: the Potency was 0.0074 µM (active) in assay [8]; 2.33 µM (active) in assay [2]; 0.0522 µM (active) in assay [4]; 2.93 µM (active) in assay [5]; 5.85 µM (active) in assay [6]. Besides, the Potency result in assay [11], in assay [10] and in [1] was “inactive” in each case.

Regarding `COc1cc(C(=O)NS(=O)(=O)c2ccccc2C)ccc1Cc1cn(C)c2ccc(NC(=O)OC3CCCC3)cc12`, the results for the Potency in assay [12], in [13] and in [1] were 9.61 µM (active), 17.1 µM (active) and 12.6 µM (active), respectively.

Regarding `CN(C)CCCN=c1c2ccccc2n(C)c2[nH]c(=O)n(C)c(=O)c12`, the values for the Potency in [8] and in assay [4] were 18.5 µM (active) and 23.3 µM (active), respectively. Moreover, the Potency result in [2], in assay [3], in assay [11], in assay [7], in assay [10] and in [1] was “inactive” in each case.

As for `COCCOc1ccc2c(c1)ncn2-c1ccc2cccc(N3CCC(N)CC3)c2n1`, the Potency entry in assay [1] is “inactive”.

As to `Nc1ncnc2c1c(-c1cccc(OCc3ccccc3)c1)cn2C1CC(CN2CCCC2)C1` (centres undefined), in assay [1], the Potency entry is “inactive”.

Regarding `Nc1ccc(S(=O)(=O)Nc2ncccn2)cc1`, the Potency entry in assay [1] was “inactive”.

For `COc1ccc2c(c1)CC[C@@H](CN(C)CC(=O)O)[C@H]2c1ccccc1`, in assay [1], the Potency result is “inactive”.

As for `Cn1c(CNc2ccc(C(=N)N)cc2)nc2cc(C(=O)N(CCC(=O)O)c3ccccn3)ccc21`, the Potency result in assay [1] was “inactive”.

For the molecule `COc1ccc2c(OCc3nnc4ccc(-c5ccccc5)nn34)ccnc2c1`, the Potency entry in assay [1] is “inactive”.

Turning to `COc1cc2ncn(-c3cc(OCc4ccccc4C(F)(F)F)c(C(N)=O)s3)c2cc1OC`, the Potency entry in [1] was “inactive”.

Turning to `Nc1nc(Nc2ccc(S(N)(=O)=O)cc2)nn1C(=O)c1c(F)cccc1F`, the Potency entry in assay [1] is “inactive”.

Take `Nc1nc(-c2nn(Cc3ccccc3F)c3ncccc23)nc(N)c1N1CCOCC1`: the Potency result in assay [1] is “inactive”.

With `COc1cc(C(=O)N2CCC(N3CCN(C)CC3)CC2)ccc1Nc1ncc2c(n1)N(C)c1ccccc1C(=O)N2C`, in assay [1], the Potency result was “inactive”.

Turning to `COc1c(N2C[C@@H]3CCCN[C@H]3C2)c(F)cc2c(=O)c(C(=O)O)cn(C3CC3)c12`, in assay [1], the Potency is 30.4 µM (active).

Take `Cc1ccc(CN2CCNCC2)cc1NC(=O)CNc1ccc(F)c(F)c1`: the Potency result in assay [1] is “inactive”.

Regarding `Clc1cccc(-c2nnnn2Cc2cccnc2)c1Cl`, the Potency result in assay [1] is “inactive”.

For `COc1cc(C)c(Sc2cnc(NC(=O)c3ccc(CNC(C)C(C)C)cc3)s2)cc1C(=O)N1CCN(C(C)=O)CC1` (centres undefined), the Potency result in assay [1] is “inactive”.

Regarding `COc1cc(C(C)C)c2c(c1)S(=O)(=O)N(COc1cc(=O)n3cccc(OCCN4CCCCC4)c3n1)C2=O`, in assay [1], the Potency result was “inactive”.

Take `C1Cc2[nH]nc(-c3nn[nH]n3)c2C1`: in assay [1], the Potency entry is “inactive”.

With `Cn1c2cc(S(C)=O)sc2c2cnn(Cc3cccc(N)c3)c(=O)c21` (centres undefined), the Potency result in assay [1] is “inactive”.

As for `CCC[C@H](NC(=O)C(C#N)=Cc1cccc(Br)n1)c1ccccc1`, the Potency entry in assay [1] was “inactive”.

With `CC(C)=CCCC(C)=CCCC(C)=CCSc1ccccc1C(=O)O`, the Potency in assay [1] was 13.6 µM (active).

In the case of `CCc1cc2c(cc1N1CCC(N3CCOCC3)CC1)C(C)(C)c1[nH]c3cc(C#N)ccc3c1C2=O`, the Potency result in assay [1] is “inactive”.

With `Cc1cccc(C=NNc2cc(N3CCOCC3)nc(OCCc3ccccn3)n2)c1`, the Potency entry in [1] is “inactive”.

For the molecule `OCc1ccc(-c2ccc(-c3ccc(CO)s3)o2)s1`, in [1], the Potency was 26.7 µM (active).

Regarding `Nc1ccn([C@@H]2CS[C@H](CO)O2)c(=O)n1`, the Potency result in assay [1] was “inactive”.

Take `Cn1cc(-c2[nH]c3cc(NC(=O)[C@H](N)C4CCCCC4)cc4c3c2C=NNC4=O)cn1`: the Potency result in [1] was “inactive”.

On to `COc1cc2c(Nc3ccc(NC(=O)c4ccccc4)cc3)ncnc2cc1OCCCN1CCOCC1`, for which the Potency entry in assay [1] was “inactive”.

Consider `CN1c2cc(O)c(N=NC(N)=O)cc2CC1S(=O)(=O)O` (centres undefined), for which, in [1], the Potency result is “inactive”.

Turning to `C[C@@H]1CN(CC(=O)Nc2ccc3c(c2)Cc2cccc(-c4cc(=O)cc(N5CCOCC5)o4)c2S3)C[C@H](C)O1`, the Potency entry in assay [1] was “inactive”.

For the molecule `CC(=O)OCCN1C(=O)c2c(C)nc3ccc(S(=O)(=O)N4CCOCC4)cc3c2C1=O`, the Potency result in assay [1] is “inactive”.

For the molecule `c1cc(-c2cnn3cc(-c4ccc(OCCN5CCCCC5)cc4)cnc23)ccn1`, in assay [1], the Potency result is “inactive”.

For `CCOc1ccccc1OCCNC(C)Cc1ccc(OC)c(S(N)(=O)=O)c1` (centres undefined), the Potency entry in assay [1] was “inactive”.

With `O=C(O)CCCc1c[nH]c2ccccc12`, in assay [1], the Potency entry is “inactive”.

Regarding `c1ccc2c(CCNc3ccc(Nc4ccncc4)cc3)c[nH]c2c1`, in assay [1], the Potency entry is “inactive”.

Consider `O=C(O)CO.[NH2-].[NH2-].[Pt+2]`, for which the Potency entry in [1] is “inactive”.

With `Cc1cn2cc(C(=O)N(C)CCO)cc(N[C@@H]3CCOc4cccc(C)c43)c2n1`, in assay [1], the Potency result is “inactive”.

As for `N#CCNC(=O)c1ccc(-c2ccnc(Nc3ccc(N4CCOCC4)cc3)n2)cc1`, the Potency entry in assay [1] was “inactive”.

Take `Cn1cc(-c2ccncc2)c(-c2ccc(OCc3ccc4ccccc4n3)cc2)n1`: in assay [1], the Potency entry was “inactive”.

`NC(=O)c1c(OCc2c(F)cc(Br)cc2F)nsc1NC(=O)NCCCCN1CCCC1`: in assay [1], the Potency entry was “inactive”.

On to `CCCCCCCCCC(=O)N[C@@H](Cc1c[nH]c2ccccc12)C(=O)N[C@H](CC(N)=O)C(=O)N[C@@H](CC(=O)O)C(=O)N[C@@H]1C(=O)NCC(=O)N[C@@H](CCCN)C(=O)N[C@@H](CC(=O)O)C(=O)N[C@H](C)C(=O)N[C@@H](CC(=O)O)C(=O)NCC(=O)N[C@H](CO)C(=O)N[C@@H]([C@@H](C)CC(=O)O)C(=O)N[C@@H](CC(=O)c2ccccc2N)C(=O)O[C@@H]1C`, for which the Potency result in assay [1] is “inactive”.

For `O=C(O)[C@H](Cc1c[nH]c2ccccc12)N1C(=O)c2ccccc2C1=O`, the Potency entry in [1] was “inactive”.

Source of the values: PubChem BioAssay (NCATS).
